# Several values for one entry are separate records, joined by “and”; a condition that tells them apart may be missing. Identical values can stand only once. Inconclusive results are not listed. The source holds several records for some structures; these can differ, active in one and inactive in another. Unmarked numbers belong to inactive results. Activity calls are given as the source filed them. The call rests on the fitted dose curve; in most records, active means well fitted cell-killing curve with a large enough effect in the repeat runs; inconclusive means weak or mixed curves, or effect the other way; inactive means flat fitted curve, though single readings scatter.
# Experiment: qHTS RealTime-Glo MT Cell Viability Assay in HEK293 cells - 40 hour (AID 1224874); further: nearly all actives have a fitted effect of over 50% in size
# Settings: RealTime-Glo luminescence; max response: hits give low values
# Description: U.S. Tox21 Program National Center for Advancing Translational Sciences [NCATS] NIH Chemical Genomics Center [NCGC] U.S. Environmental Protection Agency [EPA] National Institutes of Environmental Health Sciences [NIEHS] National Toxicology Program [NTP] U.S. Food and Drug Administration [FDA] Tox21 Assay Overview: Measure of cell viability is critical in the cell-base assay. Analysis of cell viability is necessary for the characterization of cell responses to cytotoxic drugs and environmental stress. A RealTime-Glo MT Cell Viability Assay to monitor cell viability in real time of continues cell culture during 40 hours of compound treatment was used to screen Tox21 10K library compounds in Hek293 cells. The RealTime-Glo MT Cell Viability Assay is a nonlytic, homogeneous, bioluminescent method to measure cell viability in real time using a simple, plate-based method. The assay involves adding NanoLuc luciferase and a cell-permeant prosubstrate to cells in culture. Viable cells reduce the proprietary prosubstrate to generate a substrate for NanoLuc luciferase. This substrate diffuses from cells into the surrounding culture medium, where it is rapidly used by the NanoLuc Enzyme to produce a luminescent signal. The signal correlates with the number of viable cells, making the assay well suited for cytotoxicity studies.
# Tox21 Assay Protocol Summary: The mixture of Hek293 cell suspension and reagents were dispensed at 600cells/6 ul/well in 1536-well tissue culture treated black solid bottom plates using a Multidrop dispenser. After the assay plates were incubated at a 37 C/5% CO2 incubator for 5 hours, 23 nL of compounds dissolved in DMSO, positive and negative controls was transferred to the assay plate by a pintool work station. The plates were incubated at 37 C for 40 hours. The luminescence intensity were measured at 0h, 8h, 16h, 24h, 32h and 40h time points using ViewLux plate reader during compound treatment.
# On the % scale 0 is the no-effect control and ±100 the full control effect; potency means the concentration at half of the fitted maximal effect.
SMILES,max response,Potency
CN(C)NC(=O)CCC(=O)O,2.52% and 2.58%,–
Cc1cccc(C)c1NC(=O)CN1CCCC1=O,1.79% and -7.42% and 6.42%,–
CCCOC(=O)c1ccccc1C(=O)OCCC,0.157% and 0.878%,–
Cc1ccc(O)c(C)c1,4.17% and 0.581%,–
COC(=O)Nc1cccc(OC(=O)Nc2cccc(C)c2)c1,3.85% and -5.62%,–
CNC(=O)Oc1cccc2ccccc12,-29.1% and -20.7% and -13.7%,–
Nc1ccc([As](=O)(O)O)cc1,6.3% and -4.26% and 1.01%,–
Nc1cccc(Cl)c1,0.922%,21.9 µM (active)
CC[N+](=O)[O-],7.02% and 16.9%,–
CNC(=O)O/N=C/C(C)(C)S(C)(=O)=O,3.09% and 0.619%,–
C=CC(=O)OCCCCCC(C)C,-0.829% and 3.33%,–
CN1C(=O)CCS(=O)(=O)C1c1ccc(Cl)cc1 (stereo unspecified),4.07% and -0.966%,–
Oc1c(Br)cc(Br)cc1Br,-1.22%,–
OCc1ccco1,1.99% and 6.54%,–
CNc1cnn(-c2cccc(C(F)(F)F)c2)c(=O)c1Cl,-24.9% and -29.1%,–
O=[N+]([O-])c1ccc(Cl)cc1,4.49% and 2.44%,–
ClC(Cl)c1ccccc1,4.95% and 0.497%,–
O=C(O)COc1ccccc1,-2.67% and 2.52% and 5.65%,–
Cl[C@H]1OCCO[C@@H]1Cl,9.41% and 3.91%,–

SMILES,max response,Potency
c1ccc2c(c1)CCCC2,1.92% and 10.6%,–
COS(=O)(=O)OC,1.63% and 22.3%,–
N#Cc1cccc(C#N)c1,2.43% and 3.42%,–
Cc1ccc(N)cc1,-16.7% and 1.44% and -0.523%,–
COC(C)(C)CCCC(C)C/C=C/C(C)=C/C(=O)OC(C)C (stereo unspecified),0.0106%,–
CCNc1nc(Cl)nc(NC(C)C)n1,2.47% and -5.57%,–
CCOc1ccc(N)cc1,2.16% and -1.88%,–
O=[N+]([O-])c1cc([As](=O)(O)O)ccc1O,6.64% and -3.36% and 2.24%,–
CCSC(=O)N1CCCCCC1,3.34%,12 µM (active)
ClCCOCCCl,-3.17% and -5.17%,–
CNCC(O)c1ccc(O)cc1 (stereo unspecified),4.3% and -3.08%,–
C/C=C/c1ccc2c(c1)OCO2,-5.98% and -4.01%,–
CC(C)(C)C(=O)CCl,4.78% and -0.671%,–
C=CC#N,-6.45% and -0.644%,–
CSc1nnc(C(C)(C)C)c(=O)n1N,-23.1% and -14.9%,–
CCCCCCCCCCCCCCCCCC(=O)O,2.01% and -1.45% and 0.984%,–
N#Cc1ccccn1,-0.449% and 4.77%,–
Cc1cccc(C)c1N,-0.963% and 19.7%,–
COc1cc(-c2ccc(N)c(OC)c2)ccc1N,-23.4% and -26.2%,37.1 µM (active)
